Measured values from PubChem BioAssay.
Activity calls are given as the source filed them.

Columns and labels:
[1] = A549 cell viability effects, profiling panel, calcein-AM fluorescence, 48 h, basal (AID 1162); conditions: higher = more signal; also: test concentration not given here
[2] = adipocyte viability effects, profiling panel, cell-based, 3T3-L1 adipocytes, calcein-AM fluorescence, 48 h, basal (AID 1163); conditions: 3T3-L1 adipocytes viability, higher = more signal; also: test concentration not given here
[3] = HepG2 cell viability effects, profiling panel, calcein-AM fluorescence, 48 h, basal (AID 1164); conditions: higher = more signal; also: test concentration not given here
[4] = MM1S cell viability effects, profiling panel, calcein-AM fluorescence, 48 h, basal (AID 1165); conditions: higher = more signal;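 also: viability of MM1S multiple myeloma cells under basal unstimulated conditions; test concentration not given here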
[5] = basal RPMI8226 viability, no added stimulus, profiling panel, cell-based, calcein-AM fluorescence, 48 h, PK04 Diversity Set (AID 1166); conditions: RPMI8226 myeloma viability, higher = more signal;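 also: cells grown under basal conditions without added stimulus; test concentration not given here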
[6] = basal HepG2 mitochondrial membrane potential changes, profiling panel, cell-based, JC-1 fluorescence, 24 h, 100 nL compound (AID 1167); conditions: higher = more signal; also: test concentration not given here
[7] = basal 3T3-L1 adipocyte mitochondrial potential changes, profiling panel, cell-based, JC-1 fluorescence, 3T3-L1 adipocytes, 24 h, 100 nL compound (AID 1168); conditions: JC-1 mitochondrial fluorescence, higher = more signal, called active from +8 up or from −8 down; also: test concentration not given here
[8] = basal RPMI8226 mitochondrial membrane potential changes, profiling panel, cell-based, JC-1 fluorescence, 24 h, 100 nL compound (AID 1169); conditions: RPMI8226 myeloma, JC-1 mitochondrial potential fluorescence, higher = more signal; also: test concentration not given here
[9] = basal MM1S mitochondrial membrane potential changes, profiling panel, cell-based, JC-1 fluorescence, 24 h, 100 nL compound (AID 1170); conditions: higher = more signal; also: test concentration not given here
[10] = A549 lung cancer cell viability effects, profiling panel, resazurin fluorescence, 24 h, PK04 Diversity Set (AID 1171); conditions: higher = more signal, called active from +8 up or from −8 down; also: test concentration not given here
[11] = HepG2 liver cancer cell viability effects, profiling panel, resazurin fluorescence, 24 h, PK04 Diversity Set (AID 1172); conditions: higher = more signal; also: test concentration not given here
[12] = basal S. cerevisiae growth modulation, no modifier, primary screen, OD600, strain BY4716, 24 h, basal condition (AID 1173); conditions: OD600, 24 h, higher = more signal, called active from +8 up or from −8 down
[13] = MM1S myeloma cell viability, profiling panel, resazurin fluorescence, basal, 24 h, PK04 Diversity Set (AID 1174); conditions: higher = more signal, called active from +8 up or from −8 down;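 also: MM1S multiple myeloma cell line; test concentration not given here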
[14] = target: Dihydroorotate dehydrogenase (quinone), mitochondrial (Plasmodium falciparum (isolate 3D7)) (UniProt Q08210); assay: PfDHODH enzyme inhibitors, primary screen, biochemical, C-terminal His tag, absorbance 600 nm (AID 1175); conditions: DCIP absorbance 600 nm, higher = more signal, called active from +8 up or from −8 down;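 also: recombinant parasite enzyme with a five histidine tag at its C terminus; test concentration not given here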
Dihydroorotate dehydrogenase (quinone), mitochondrial (Plasmodium falciparum (isolate 3D7)), sequence (Q08210 whole entry, looked up): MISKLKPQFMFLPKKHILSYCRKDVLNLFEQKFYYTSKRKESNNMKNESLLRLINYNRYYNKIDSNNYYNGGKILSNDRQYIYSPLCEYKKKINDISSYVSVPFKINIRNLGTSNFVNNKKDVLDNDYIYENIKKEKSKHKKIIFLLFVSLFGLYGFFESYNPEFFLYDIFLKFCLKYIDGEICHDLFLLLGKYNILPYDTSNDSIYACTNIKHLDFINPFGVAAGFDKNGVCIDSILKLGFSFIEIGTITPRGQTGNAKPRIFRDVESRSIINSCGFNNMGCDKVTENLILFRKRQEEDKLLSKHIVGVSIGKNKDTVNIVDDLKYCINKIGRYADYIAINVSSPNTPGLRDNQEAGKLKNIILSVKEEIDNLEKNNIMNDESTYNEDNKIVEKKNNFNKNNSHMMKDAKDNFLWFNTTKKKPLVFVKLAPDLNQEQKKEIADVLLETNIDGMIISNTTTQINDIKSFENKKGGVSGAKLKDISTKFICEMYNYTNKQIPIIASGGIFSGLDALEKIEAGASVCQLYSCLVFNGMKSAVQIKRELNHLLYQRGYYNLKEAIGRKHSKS

[15] = S. cerevisiae RM11-1a growth modifiers, primary screen, strain RM11-1a, OD600, basal, 24 h (AID 1177); conditions: OD600, 24 h, higher = more signal, called active from +8 up or from −8 down;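 also: cultures grown under basal conditions with no added stressor; test concentration not given here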
[16] = E. coli acrAB mutant growth effects, primary screen, E. coli filamentation inducers, strain DRC39, OD650, 24 h (AID 1178); conditions: higher = more signal, called active from +8 up or from −8 down;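 also: growth measured as culture turbidity by optical density at 650 nm; test concentration not given here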
[17] = E. coli acrAB mutant growth effects, primary screen, E. coli filamentation inducers, strain DRC39, OD650, 48 h (AID 1179);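 also: screen aims at cell division blockers that make cells filament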; conditions: E. coli DRC39 delta-acrAB growth, higher = more signal, called active from +8 up or from −8 down
[18] = RPMI8226 myeloma cell viability, profiling panel, resazurin fluorescence, basal, 24 h, PK04 Diversity Set (AID 1180); conditions: higher = more signal;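 also: RPMI8826 multiple myeloma cell line at 5000 cells per well; test concentration not given here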
[19] = target: E3 ubiquitin-protein ligase XIAP (Homo sapiens) (UniProt P98170); assay: XIAP binders, primary screen, biophysical, small-molecule microarray, fluorescence 635 nm (AID 1181); conditions: small-molecule microarray binding, higher = more signal;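 also: score merges 667 nm emission and signal to noise over triplicate slides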
E3 ubiquitin-protein ligase XIAP (Homo sapiens), sequence (P98170 whole entry, looked up): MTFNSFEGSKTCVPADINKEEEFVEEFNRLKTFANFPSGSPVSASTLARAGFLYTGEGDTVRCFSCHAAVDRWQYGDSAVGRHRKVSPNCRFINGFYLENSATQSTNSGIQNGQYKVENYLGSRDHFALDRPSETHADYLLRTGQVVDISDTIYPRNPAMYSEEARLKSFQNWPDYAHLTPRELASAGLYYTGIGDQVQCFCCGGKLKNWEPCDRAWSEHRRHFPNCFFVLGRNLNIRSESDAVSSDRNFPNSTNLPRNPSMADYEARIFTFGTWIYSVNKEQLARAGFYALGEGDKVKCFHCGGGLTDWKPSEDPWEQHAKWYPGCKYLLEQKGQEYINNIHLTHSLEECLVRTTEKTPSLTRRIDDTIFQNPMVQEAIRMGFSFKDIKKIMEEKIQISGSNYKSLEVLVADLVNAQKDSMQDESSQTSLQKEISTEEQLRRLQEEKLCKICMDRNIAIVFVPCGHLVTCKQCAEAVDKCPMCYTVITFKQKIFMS

Structure (SMILES)	z-score [1]	z-score [2]	z-score [3]	z-score [4]	z-score [5]	z-score [6]	z-score [7]	z-score [8]	z-score [9]	z-score [10]	z-score [11]	z-score [12]	z-score [13]	composite z-score [14]	z-score [15]	z-score [16]	z-score [17]	z-score [18]	composite z-score [19]
Cc1ccc(S[C@]2(C(=O)O)CC(=O)N(Cc3ccccc3)[C@@H]2c2ccc(CO)cc2)cc1	0.633	-0.671	-0.18	-0.476	0.607	0.536	0.923 (inactive)	0.118	-0.418	0.477 (inactive)	1.06	-3.67 (inactive)	1.6 (inactive)	-0.891 (inactive)	-1.14 (inactive)	0.537 (inactive)	0.612 (inactive)	0.512	0.123
Cc1ccc(S[C@]2(C(=O)NCCCN(C)C)CC(=O)N(C3CCCCC3)[C@@H]2c2ccc(CO)cc2I)cc1	-0.272	1.8	-4.31	-3.25	-3.08	1.8	0.794 (inactive)	-0.644	-1.84	-0.835 (inactive)	-1.37	-2.6 (inactive)	-7.69 (inactive)	0.895 (inactive)	1.25 (inactive)	-0.0999 (inactive)	-0.737 (inactive)	-5.11	-0.0636
O=C(CS)NCCCCCNC(=O)[C@H]1C[C@H]2C(=O)N3CCC[C@H]3C(=O)N2[C@H]1c1ccc(O)cc1	0.931	-0.172	-0.0292	0.965	-0.0858	1.89	0.797 (inactive)	0.34	-0.235	0.641 (inactive)	0.743	-1.04 (inactive)	0.613 (inactive)	-0.581 (inactive)	-0.881 (inactive)	1.2 (inactive)	1.34 (inactive)	1.09	-0.02
Cc1ccc(N2C(=O)c3ccccc3[C@](C)(C(=O)O)[C@@H]2c2ccc(CO)cc2)nc1	0.0643	0.937	-0.0479	-0.231	0.614	0.521	0.23 (inactive)	-0.167	0.25	0.755 (inactive)	0.522	-0.0489 (inactive)	1.28 (inactive)	0.217 (inactive)	0.826 (inactive)	0.826 (inactive)	0.396 (inactive)	1.27	-0.0641
O=C1c2ccccc2[C@](Cc2ccccc2I)(C(=O)O)[C@H](c2ccc(CO)cc2)N1C1CCCCC1	0.0699	2.82	-0.0275	0.832	-3.14	0.0952	-0.641 (inactive)	-0.193	0.148	1.07 (inactive)	-0.221	-1.14 (inactive)	1.8 (inactive)	-0.0088 (inactive)	-1.05 (inactive)	0.938 (inactive)	0.832 (inactive)	1.36	0.0225
C=CCNC(=O)[C@H]1[C@@H]2C(=O)O[C@@H](c3ccccc3)[C@@H](c3ccccc3)N2[C@@H](c2ccccc2OCCO)[C@]12C(=O)N(C(=O)OCCOC)c1ccc(C#CCC(C(=O)OC)C(=O)OC)cc12	0.208	2.2	0.128	-2.95	-3.66	0.348	1.54 (inactive)	-1.02	-1.35	-0.131 (inactive)	-0.234	1.06 (inactive)	1.25 (inactive)	0.229 (inactive)	1.72 (inactive)	1.11 (inactive)	0.761 (inactive)	-0.54	0.182
C[C@H]1COC(=O)[C@H](Cc2ccccc2)NC(=O)[C@@H](C)COC(=O)[C@H](Cc2ccccc2)NC1=O	-0.429	1.27	0.0613	0.244	1.03	0.827	0.382 (inactive)	-0.405	0.0881	0.512 (inactive)	0.24	-1.23 (inactive)	1.04 (inactive)	0.063 (inactive)	-1.43 (inactive)	0.253 (inactive)	-0.156 (inactive)	1.28	-0.127
CC(=O)NCCCC[C@@H]1NC(=O)[C@@H]2C[C@H](C(=O)NCCCCCCN(C)C)[C@H](c3ccc(O)cc3)N2C1=O	-0.378	1.28	-1.04	-0.365	0.495	1.43	0.957 (inactive)	0.641	0.925	0.318 (inactive)	0.478	-0.574 (inactive)	1.12 (inactive)	0.266 (inactive)	0.662 (inactive)	0.325 (inactive)	0.249 (inactive)	0.912	0.103
C=CCN1C(=O)[C@]2(O[C@H](CCn3cc(CCO)nn3)[C@@H]([Si](C)(C)c3ccc(OC)cc3)[C@@H]2C)c2cc(NC(=O)c3ccc(OC)cc3)ccc21	-0.423	0.727	-0.792	-2.7	-4.31	3.04	1.61 (inactive)	-1.09	0.122	-2.65 (inactive)	-1.89	-2.6 (inactive)	-4.32 (inactive)	1.31 (inactive)	1.23 (inactive)	1.8 (inactive)	0.797 (inactive)	-4.33	-0.104
C[C@H]1COC(=O)[C@@H]2CCCN2C(=O)[C@@H](C)COC(=O)[C@@H]2CCCN2C1=O	0.507	0.442	-0.178	0.323	-0.0243	0.799	0.085 (inactive)	-0.108	0.0551	1.5 (inactive)	0.678	-0.978 (inactive)	0.93 (inactive)	-0.0223 (inactive)	-0.691 (inactive)	0.825 (inactive)	-0.0322 (inactive)	0.73	-0.294
CCN1C(C)=C(C(=O)OC)[C@@H](c2ccccc2)N2C(=O)[C@](O)(C(=O)OC)[C@@H](c3ccccc3)C(C(C)=O)=C12	0.158	2.15	-0.473	0.244	-0.918	1.35	0.982 (inactive)	0.195	-0.14	-0.468 (inactive)	-0.267	-2.6 (inactive)	1.43 (inactive)	-5.15 (inactive)	-1.84 (inactive)	-0.891 (inactive)	-2 (inactive)	0.554	-0.0167
Cc1ccc(N2C(=O)c3ccccc3[C@@H](C(=O)NCc3ccccc3)[C@@H]2c2ccc(CO)cc2)nc1	1.08	1.14	-0.296	0.2	1.18	0.532	1.07 (inactive)	0.0567	0.202	0.737 (inactive)	0.138	0.0819 (inactive)	1.36 (inactive)	0.787 (inactive)	1.11 (inactive)	-0.0753 (inactive)	-0.0787 (inactive)	1.06	0.02
C/C(=N\O)C(=O)NCCCCCNC(=O)OCc1ccccc1	1.3	0.895	0.206	0.476	0.239	1.09	0.334 (inactive)	-0.561	1.24	0.707 (inactive)	1.09	-2.13 (inactive)	-0.158 (inactive)	-0.4 (inactive)	-0.608 (inactive)	2.59 (inactive)	1.43 (inactive)	0.73	-0.258
CC(C)(C)OC(=O)CC[C@@]1(C(=O)NCc2ccccc2)N=C(c2ccc(OCCCO)cc2)O[C@@H]1c1ccccc1	-0.595	1.16	-0.907	-2.37	-3.23	1.9	4.19 (inactive)	-0.791	-0.552	-2.88 (inactive)	-0.956	-0.454 (inactive)	-1.49 (inactive)	-0.362 (inactive)	-0.801 (inactive)	2.23 (inactive)	1.5 (inactive)	-1.76	0.174
C[C@@H]1CC[C@H]2C(=O)N3CCC[C@H]3C(=O)N2[C@H]1c1ccc(Br)cc1	1.09	-0.0296	0.0327	0.517	0.0262	0.412	1.02 (inactive)	-0.167	0.324	0.673 (inactive)	1.55	-0.654 (inactive)	0.864 (inactive)	0.238 (inactive)	0.393 (inactive)	0.898 (inactive)	0.8 (inactive)	0.506	-0.193
O=C1O[C@@H](c2ccccc2)[C@@H](c2ccccc2)N2[C@@H](c3ccccc3OCCO)[C@]3(C(=O)Nc4ccc(C#CC5=CCCCC5)cc43)[C@@H](C(=O)O)[C@H]12	-1	1.61	-0.992	-3.39	-4.65	-3.81	4.74 (inactive)	-1.07	-0.999	0.289 (inactive)	0.172	-0.5 (inactive)	-2.81 (inactive)	-4.84 (inactive)	3.46 (inactive)	0.175 (inactive)	0.45 (inactive)	-5.59	0.105
Cc1ccc(S(=O)(=O)c2cc3oc2CC[C@@H](CO)NC(=O)N(C)Cc2cn(nn2)C[C@H](Cc2ccccc2)NC3=O)cc1	1.66	-0.129	0.372	-0.971	1.28	1.35	0.856 (inactive)	0.501	0.536	1.39 (inactive)	1.02	-2.64 (inactive)	1.42 (inactive)	0.164 (inactive)	0.288 (inactive)	1.74 (inactive)	1.3 (inactive)	1.03	0.0975
CCCCO[C@H]1C[C@H]2C(Br)=C[C@@]1(CO)C(=O)[C@]21CO1	0.491	0.53	-0.337	-0.997	-0.545	0.76	1.33 (inactive)	-1.12	0.149	0.6 (inactive)	1.24	-3.84 (inactive)	1.07 (inactive)	-0.343 (inactive)	-1.86 (inactive)	2.66 (inactive)	1.48 (inactive)	0.999	-0.02
CC(C)[Si](OCCCNS(=O)(=O)c1ccc(Br)cc1)(C(C)C)C(C)C	0.0609	0.279	-2.5	-3.23	-4.09	-3.5	2.29 (inactive)	-0.218	0.727	-0.116 (inactive)	1.49	-1.79 (inactive)	0.766 (inactive)	0.0026 (inactive)	-2.85 (inactive)	2.79 (inactive)	2.3 (inactive)	-1.26	-0.18
